Results from PubChem BioAssay (Tox21).
Inconclusive results are not listed. Calls of active or inactive are those of the source. Unless noted, the call rests on the fitted dose curve.

Experiments:
[1] = molecular target: Androgen receptor (Homo sapiens) (UniProt P10275); experiment: qHTS assay to identify small molecule agonists of the androgen receptor (AR) signaling pathway in the presence of an antagonist (AID 1259381); further: nearly all actives have a fitted effect of over 15% in size
Outline: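 Plated MDA-kb2 cells (3,000/well) were pre-incubated 5hr, given nilutamide (3.0uM final) or buffer, then dosed with compounds in DMSO at 15 concentrations. Luciferase activity was quantified by luminescence after 16hr at 37C.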

[2] = qHTS assay to identify small molecule antagonists of the estrogen receptor beta (ER-beta) signaling pathway - cell viability counter screen (AID 1259382; active means well fitted curve in the direction sought with a large enough effect in the repeat runs; an effect the other way counts as inactive or inconclusive;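 further: HEK293T cells carrying ER-beta-UAS-bla reporter stimulated with estradiol; series mostly up to about 92 µM; nearly all actives have a fitted effect of over 55% in size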)
Outline: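 CellTiter-Glo ATP luminescence measured after the LiveBLAzer read in the same wells; ER-beta-UAS-bla HEK293T cells, 16 hr compound treatment with 1nM 17-beta-estradiol agonist at 37C, 5% CO2.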

[3] = qHTS assay to identify small molecule agonists or antagonists of the thyroid stimulating hormone receptor (TSHR) signaling pathway - wild type cell line counter screen (AID 1259384)
Outline: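 Wild-type Hek293 cells, 800/well, 18 h at 37C, then compound with Ro20-1724 for 30 min RT. cAMP by HTRF (cAMP-d2/anti-cAMP cryptate), 1 h RT, fluorescence read. 15 concentrations, triplicates.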

[4] = molecular target: Thyrotropin receptor (Homo sapiens) (UniProt P16473); experiment: qHTS assay to identify small molecule antagonists of the thyroid stimulating hormone receptor (TSHR) signaling pathway (AID 1259385); further: nearly all actives have a fitted effect of over 20% in size
Outline: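 TSHR-HEK293 cells (800/well) plated 18 h, then compounds with Ro20-1724 and TSH at 1.5 ng/mL final, 30 min at room temperature. cAMP quantified by HTRF (cAMP-d2/anti-cAMP-cryptate, 1 h); 15 concentrations in triplicate.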

[5] = qHTS assay to identify small molecule agonists of the estrogen receptor alpha (ER-alpha) signaling pathway in the presence of an antagonist - cell viability counter screen (AID 1259386; active means well fitted curve in the direction sought with a large enough effect in the repeat runs; an effect the other way counts as inactive or inconclusive;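 further: series mostly up to about 92 µM; cells exposed to compounds for 22 h at 37 °C before the viability read; nearly all actives have a fitted effect of over 30% in size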)
Outline: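 Using estrogen-depleted VM7Luc4E2 cells, the 15-concentration compound series was applied together with 10.0nM ICI-182,780 and incubated 22hr at 37C/5% CO2. Cell viability was then scored by CellTiter-Fluor.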

[6] = molecular target: Progesterone receptor (Homo sapiens) (UniProt P06401); experiment: qHTS assay to identify small molecule agonists of the progesterone receptor (PR) signaling pathway (AID 1346784); further: nearly all actives have a fitted effect of over 30% in size
Outline: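 Seed PR-UAS-bla HEK 293T cells (2% charcoal-stripped FBS), incubate 6 hr at 37C; add compounds in DMSO, 16 hr at 37C; add LiveBLAzer B/G substrate, 2 hr RT; read fluorescence intensity.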

[7] = molecular target: Progesterone receptor (Homo sapiens) (UniProt P06401); experiment: qHTS assay to identify small molecule antagonists of the progesterone receptor (PR) signaling pathway (AID 1346795; active means well fitted inhibition curve with a large enough effect in the signal ratio in the repeat runs, not every such curve was filed as active; the % refers to the signal ratio; further: potency means the concentration at half of the fitted maximal effect)
Outline: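 Screening used a GripTite HEK293T line with PR-responsive UAS-beta-lactamase. Cells were challenged with compound in the presence of 1 nM R5020 final for 16 hr at 37C; B/G FRET substrate, 2 hr room temperature, fluorescence.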

[8] = qHTS assay to identify small molecule antagonists of the progesterone receptor (PR) signaling pathway - cell viability counter screen (AID 1346798; active means well fitted curve in the direction sought with a large enough effect in the repeat runs; an effect the other way counts as inactive or inconclusive; further: series mostly up to about 92 µM; nearly all actives have a fitted effect of over 50% in size)
Outline: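 Measures cytotoxicity in parallel with the PR antagonist reporter read: HEK293T PR-UAS-bla cells get compound and R5020 for 16 hr, and remaining viable cells are quantified by CellTiter-Glo luminescence.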

[9] = molecular target: Estrogen receptor (Homo sapiens) (UniProt P03372); experiment: qHTS assay to identify small molecule agonists of the estrogen receptor alpha (ER-alpha) signaling pathway in the presence of an antagonist (AID 1259383); further: nearly all actives have a fitted effect of over 15% in size; further: potency means the concentration at half of the fitted maximal effect
Outline: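 Luminescent ERE-luciferase reporter, VM7Luc4E2 cells (endogenous ER-alpha); 10.0nM ICI-182,780 final; 15-point compound titration; 22hr at 37C; ONE-Glo, 30min RT.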

[10] = qHTS assay to identify small molecule agonists of the progesterone receptor (PR) signaling pathway - cell viability counter screen (AID 1346799); further: nearly all actives have a fitted effect of over 45% in size
Outline: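 Using the same plates as the PR reporter screen, HEK293T PR-UAS-bla cells received compounds for 16 hr at 37C and were then lysed with CellTiter-Glo; luminescence was read 30 min later at room temperature.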

Measured: Potency

Thyrotropin receptor (Homo sapiens), sequence (P16473 whole entry, looked up): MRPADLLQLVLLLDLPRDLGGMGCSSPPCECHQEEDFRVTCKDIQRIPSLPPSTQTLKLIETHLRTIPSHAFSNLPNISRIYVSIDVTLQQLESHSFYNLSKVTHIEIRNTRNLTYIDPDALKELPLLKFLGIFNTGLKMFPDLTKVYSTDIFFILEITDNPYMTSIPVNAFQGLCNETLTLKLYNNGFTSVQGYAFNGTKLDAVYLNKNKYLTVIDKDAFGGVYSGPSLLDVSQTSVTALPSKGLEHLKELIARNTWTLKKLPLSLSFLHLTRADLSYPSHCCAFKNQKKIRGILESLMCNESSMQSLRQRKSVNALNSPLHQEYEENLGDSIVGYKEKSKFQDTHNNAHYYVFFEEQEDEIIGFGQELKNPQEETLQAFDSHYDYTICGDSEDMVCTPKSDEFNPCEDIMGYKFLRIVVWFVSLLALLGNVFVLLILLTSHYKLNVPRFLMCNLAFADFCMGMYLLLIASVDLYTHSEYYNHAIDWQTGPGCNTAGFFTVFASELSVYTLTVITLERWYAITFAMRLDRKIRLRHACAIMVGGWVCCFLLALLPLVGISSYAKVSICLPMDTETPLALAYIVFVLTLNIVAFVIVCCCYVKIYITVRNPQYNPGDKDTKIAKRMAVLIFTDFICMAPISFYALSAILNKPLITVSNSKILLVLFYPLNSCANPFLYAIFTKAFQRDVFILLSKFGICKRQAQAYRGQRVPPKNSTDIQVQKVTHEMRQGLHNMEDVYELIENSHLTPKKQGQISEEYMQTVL
Androgen receptor (Homo sapiens), sequence (P10275 whole entry, looked up): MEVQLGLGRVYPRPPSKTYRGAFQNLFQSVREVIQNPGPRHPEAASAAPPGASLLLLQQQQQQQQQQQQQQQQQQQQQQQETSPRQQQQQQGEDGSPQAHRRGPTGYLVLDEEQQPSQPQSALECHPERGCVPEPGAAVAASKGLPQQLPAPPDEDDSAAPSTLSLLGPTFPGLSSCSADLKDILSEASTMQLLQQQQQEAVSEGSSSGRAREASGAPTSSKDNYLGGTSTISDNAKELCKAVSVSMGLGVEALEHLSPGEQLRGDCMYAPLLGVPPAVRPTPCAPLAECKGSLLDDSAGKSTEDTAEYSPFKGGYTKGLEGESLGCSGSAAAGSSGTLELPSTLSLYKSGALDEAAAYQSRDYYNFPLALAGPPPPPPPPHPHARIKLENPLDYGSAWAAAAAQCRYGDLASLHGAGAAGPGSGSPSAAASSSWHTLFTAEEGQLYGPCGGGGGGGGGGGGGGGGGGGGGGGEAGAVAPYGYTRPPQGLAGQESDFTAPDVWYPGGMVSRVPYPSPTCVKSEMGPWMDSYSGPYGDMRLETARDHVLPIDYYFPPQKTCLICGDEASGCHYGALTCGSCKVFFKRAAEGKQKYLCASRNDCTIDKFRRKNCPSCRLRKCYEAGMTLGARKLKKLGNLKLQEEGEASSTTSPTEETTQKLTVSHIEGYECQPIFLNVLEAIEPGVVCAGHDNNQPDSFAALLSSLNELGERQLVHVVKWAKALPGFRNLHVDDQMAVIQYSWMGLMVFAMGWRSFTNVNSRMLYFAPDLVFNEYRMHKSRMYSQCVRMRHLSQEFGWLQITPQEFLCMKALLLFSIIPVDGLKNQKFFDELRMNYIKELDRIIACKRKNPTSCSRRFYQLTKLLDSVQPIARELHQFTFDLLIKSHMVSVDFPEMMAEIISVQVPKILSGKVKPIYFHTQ
Progesterone receptor (Homo sapiens), sequence (P06401 whole entry, looked up): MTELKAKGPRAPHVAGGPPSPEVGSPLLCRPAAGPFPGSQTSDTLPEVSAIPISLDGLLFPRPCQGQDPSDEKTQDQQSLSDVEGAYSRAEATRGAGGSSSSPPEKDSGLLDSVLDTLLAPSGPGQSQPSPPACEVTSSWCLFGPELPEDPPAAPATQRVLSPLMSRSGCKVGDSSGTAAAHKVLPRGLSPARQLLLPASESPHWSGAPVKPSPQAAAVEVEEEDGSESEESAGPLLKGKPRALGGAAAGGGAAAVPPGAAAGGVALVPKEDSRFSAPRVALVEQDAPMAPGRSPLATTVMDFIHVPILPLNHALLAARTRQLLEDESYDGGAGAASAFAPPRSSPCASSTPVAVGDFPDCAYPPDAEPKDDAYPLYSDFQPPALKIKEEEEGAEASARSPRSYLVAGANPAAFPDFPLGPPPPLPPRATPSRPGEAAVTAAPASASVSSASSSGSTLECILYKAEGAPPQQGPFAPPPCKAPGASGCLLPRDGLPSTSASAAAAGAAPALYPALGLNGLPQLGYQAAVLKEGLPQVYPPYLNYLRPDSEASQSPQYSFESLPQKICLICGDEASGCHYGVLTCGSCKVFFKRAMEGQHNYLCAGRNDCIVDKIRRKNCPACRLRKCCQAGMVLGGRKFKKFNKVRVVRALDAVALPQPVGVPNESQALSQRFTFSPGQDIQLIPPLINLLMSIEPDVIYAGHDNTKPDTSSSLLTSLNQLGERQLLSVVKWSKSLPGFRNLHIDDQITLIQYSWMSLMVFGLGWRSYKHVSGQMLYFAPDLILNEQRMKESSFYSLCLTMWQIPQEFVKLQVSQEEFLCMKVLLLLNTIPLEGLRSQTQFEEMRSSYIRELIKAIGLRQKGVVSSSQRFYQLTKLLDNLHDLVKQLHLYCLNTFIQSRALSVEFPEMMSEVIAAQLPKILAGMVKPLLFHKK
Estrogen receptor (Homo sapiens), sequence (P03372 whole entry, looked up): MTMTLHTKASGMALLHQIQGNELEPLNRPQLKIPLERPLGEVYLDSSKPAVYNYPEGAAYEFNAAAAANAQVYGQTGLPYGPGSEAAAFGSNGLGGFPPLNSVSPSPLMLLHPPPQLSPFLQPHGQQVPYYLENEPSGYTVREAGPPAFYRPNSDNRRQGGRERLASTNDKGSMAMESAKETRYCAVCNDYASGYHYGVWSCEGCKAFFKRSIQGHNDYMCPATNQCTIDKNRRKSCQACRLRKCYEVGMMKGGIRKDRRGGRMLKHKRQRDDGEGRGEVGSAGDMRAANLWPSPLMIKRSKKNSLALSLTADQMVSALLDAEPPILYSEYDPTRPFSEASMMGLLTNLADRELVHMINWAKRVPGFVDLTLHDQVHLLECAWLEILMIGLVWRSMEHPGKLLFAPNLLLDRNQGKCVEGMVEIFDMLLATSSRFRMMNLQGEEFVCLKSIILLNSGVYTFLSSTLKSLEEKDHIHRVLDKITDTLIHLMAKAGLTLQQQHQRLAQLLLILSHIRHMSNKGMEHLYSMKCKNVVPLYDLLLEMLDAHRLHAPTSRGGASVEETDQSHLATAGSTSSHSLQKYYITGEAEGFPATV

O=C(O)CSCC(=O)NC1CCSC1=O (configuration not stated)
not listed: [9] | [10]
inactive: all other assays above

OCC1CCC(CO)CC1 (configuration not stated)
not listed: [6] | [8]
inactive: all other assays above

O=C(Cl)c1ccccc1[N+](=O)[O-]
not listed: [9]
inactive: all other assays above

COc1cc(/C=C/C(N)=O)cc(OC)c1OC
inactive: all assays above

COC(=O)c1cc(Cl)cc(Cl)c1
inactive: all assays above

C/C=C(\C)C(C)=O
not listed: [7]
inactive: all other assays above

COC(C)(OC)OC
inactive: all assays above

CCO[Si](CC)(OCC)OCC
not listed: [6] | [7]
inactive: all other assays above

CCC(=O)Oc1ccc2c(c1)CC[C@@H]1[C@@H]2CC[C@@]2(C)[C@H]1C[C@@H](OC(=O)CC)[C@@H]2OC(=O)CC
active: [9] 75 nM | [7] 1880 nM
inactive: all other assays above

CCC(=O)c1c(O)cc(O)cc1O
not listed: [7]
inactive: all other assays above

COc1ccc2c(c1)c1c3n2CCN(C)C3=NCC1
inactive: all assays above

Cc1cc(C)c(C(=O)O)c(C)c1
not listed: [1]
inactive: all other assays above

C=CCCCC
not listed: [1]
inactive: all other assays above

CN(C)C(C)(C)CO
not listed: [1]
inactive: all other assays above

NCC1(Cc2noc(=O)[nH]2)CCCCC1
not listed: [1]
inactive: all other assays above

CO[C@@]1(NC(=O)Cc2cccs2)C(=O)N2C(C(=O)O)=C(COC(N)=O)CS[C@@H]21
not listed: [1]
inactive: all other assays above

COc1ccc(CCO)cc1
not listed: [6] | [9] | [10]
inactive: all other assays above

Cc1ccccc1C(N)=O
not listed: [1]
inactive: all other assays above

COc1cc2c(cc1OC)CN(C(=O)[C@H](C)N[C@@H](CCc1ccccc1)C(=O)O)[C@H](C(=O)O)C2
not listed: [1]
inactive: all other assays above

O=C(CN1CCNCC1)NC1CCCCC1
not listed: [1]
inactive: all other assays above

Cc1c(Cl)cccc1Cl
not listed: [1] | [8] | [10]
inactive: all other assays above

CCCc1ccc(O)cc1
not listed: [1]
inactive: all other assays above

CC1CCc2c(N3CCC(O)CC3)c(F)cc3c(=O)c(C(=O)O)cn1c23 (configuration not stated)
not listed: [1]
inactive: all other assays above

O=C(O)CNC(=O)CNC(=O)CNC(=O)CSC(=O)c1ccccc1
not listed: [1]
inactive: all other assays above

CC1(C)Oc2ccc(C#N)cc2[C@@H](N2CCCC2=O)[C@@H]1O
not listed: [1]
inactive: all other assays above

CC1c2ccccc2CN1NC(=O)c1ccc(Cl)c(S(N)(=O)=O)c1 (configuration not stated)
not listed: [1]
inactive: all other assays above
